Data on eight sequences can be found in article PMC7862700, “An all-to-all approach to the identification of sequence-specific readers for epigenetic DNA modifications on cytosine”.

Holding throughout (assay): DAPPL (digital affinity profiling via proximity ligation, sequencing); 10 mM Tris-HCl pH 7.5, 50 mM NaCl, 1 mM DTT, 4% glycerol, room temperature, 30 min; GST-TFs on glutathione beads, 16-mer random dsDNA library, 0.1% formaldehyde crosslink after washing; high values mean tight binding
Holding throughout (conditions): protein: recombinant; tags: N-terminal GST; dsDNA, one strand shown

The target in one test is T1, ERF (Homo sapiens, UniProt P50548 1-548).
T1 sequence: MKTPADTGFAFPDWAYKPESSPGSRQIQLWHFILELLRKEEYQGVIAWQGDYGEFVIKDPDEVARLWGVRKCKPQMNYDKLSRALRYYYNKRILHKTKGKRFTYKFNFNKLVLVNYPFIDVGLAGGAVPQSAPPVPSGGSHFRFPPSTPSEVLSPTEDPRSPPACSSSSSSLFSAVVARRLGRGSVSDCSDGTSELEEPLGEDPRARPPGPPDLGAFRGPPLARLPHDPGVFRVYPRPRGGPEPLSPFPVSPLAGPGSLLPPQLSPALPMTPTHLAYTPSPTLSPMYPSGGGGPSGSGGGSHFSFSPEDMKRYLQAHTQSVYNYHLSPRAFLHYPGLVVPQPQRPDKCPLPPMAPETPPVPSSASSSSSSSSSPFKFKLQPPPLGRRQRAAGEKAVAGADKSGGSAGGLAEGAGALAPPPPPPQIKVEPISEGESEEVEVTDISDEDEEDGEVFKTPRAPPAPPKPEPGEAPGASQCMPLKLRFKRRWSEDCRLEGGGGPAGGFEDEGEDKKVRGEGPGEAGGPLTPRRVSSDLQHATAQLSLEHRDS
Put shortly: (§1)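 In yeast, human transcription factors were expressed with a GST fusion, then pulled down on glutathione beads and given DNA barcodes. Pooled with a tag-only sample, they were exposed to 200 nmole of a 16-mer random double-stranded DNA library (Tris/NaCl/DTT/glycerol buffer, room temperature, 30 min), washed, crosslinked with 0.1% formaldehyde, proximity-ligated using BsaI/T4 ligase for 1 h at 37 °C, PCR-amplified and read on an Illumina NextSeq500. Each hexamer's frequency of reads for a factor, divided by the matching frequency for the tag-only sample, gives the binding signal.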

In a further test the target is T2, ETV3L (Homo sapiens, UniProt Q6ZN32 1-361).
T2 sequence: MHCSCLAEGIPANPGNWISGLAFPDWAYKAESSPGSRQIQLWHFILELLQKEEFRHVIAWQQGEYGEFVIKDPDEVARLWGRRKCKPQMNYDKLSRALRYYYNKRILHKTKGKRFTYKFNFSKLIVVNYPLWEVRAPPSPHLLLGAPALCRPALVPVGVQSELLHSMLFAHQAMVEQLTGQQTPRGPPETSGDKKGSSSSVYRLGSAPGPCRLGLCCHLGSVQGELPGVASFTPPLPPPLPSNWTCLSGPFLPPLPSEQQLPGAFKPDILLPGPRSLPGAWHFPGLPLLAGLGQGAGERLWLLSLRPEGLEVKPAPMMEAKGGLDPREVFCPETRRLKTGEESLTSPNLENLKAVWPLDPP
The essentials: as §1

In a further test the target is T3, ETS2 (Homo sapiens, UniProt P15036 1-469).
T3 sequence: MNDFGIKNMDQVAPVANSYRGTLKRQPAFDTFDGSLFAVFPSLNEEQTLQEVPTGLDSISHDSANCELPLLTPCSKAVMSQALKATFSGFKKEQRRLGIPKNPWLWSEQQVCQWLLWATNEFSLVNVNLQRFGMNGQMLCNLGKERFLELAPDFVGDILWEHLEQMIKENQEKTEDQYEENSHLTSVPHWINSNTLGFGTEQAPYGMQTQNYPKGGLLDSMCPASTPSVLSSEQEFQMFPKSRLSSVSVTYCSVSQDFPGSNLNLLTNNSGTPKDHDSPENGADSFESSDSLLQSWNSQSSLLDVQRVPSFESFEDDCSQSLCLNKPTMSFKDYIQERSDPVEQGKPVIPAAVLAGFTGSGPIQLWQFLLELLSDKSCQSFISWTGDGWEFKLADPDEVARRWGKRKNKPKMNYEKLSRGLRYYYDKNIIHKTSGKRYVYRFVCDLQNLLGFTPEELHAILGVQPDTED
Put shortly: as §1

The target in a further test is T4, SPDEF (Homo sapiens, UniProt O95238 1-335).
T4 sequence: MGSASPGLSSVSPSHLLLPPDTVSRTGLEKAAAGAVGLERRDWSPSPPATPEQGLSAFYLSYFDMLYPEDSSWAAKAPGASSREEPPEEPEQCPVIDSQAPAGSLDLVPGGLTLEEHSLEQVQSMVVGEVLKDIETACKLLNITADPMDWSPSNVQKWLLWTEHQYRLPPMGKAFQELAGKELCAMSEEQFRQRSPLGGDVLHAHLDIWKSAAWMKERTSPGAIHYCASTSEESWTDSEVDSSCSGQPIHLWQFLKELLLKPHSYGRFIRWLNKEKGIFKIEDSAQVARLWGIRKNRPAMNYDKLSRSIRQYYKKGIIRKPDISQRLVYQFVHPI
Put shortly: as §1

The target in a further test is T5, ETV7 (Homo sapiens, UniProt Q9Y603 1-341).
T5 sequence: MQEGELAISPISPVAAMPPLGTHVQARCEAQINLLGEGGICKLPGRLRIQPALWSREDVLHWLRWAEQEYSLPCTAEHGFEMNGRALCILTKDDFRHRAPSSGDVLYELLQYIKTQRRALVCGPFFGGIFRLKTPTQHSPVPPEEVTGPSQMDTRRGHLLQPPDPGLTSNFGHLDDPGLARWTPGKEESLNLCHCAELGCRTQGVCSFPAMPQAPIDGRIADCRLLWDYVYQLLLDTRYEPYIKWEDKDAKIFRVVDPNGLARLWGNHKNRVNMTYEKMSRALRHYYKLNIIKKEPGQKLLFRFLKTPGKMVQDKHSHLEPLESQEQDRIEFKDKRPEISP
The essentials: as §1

For the next test, the target named is T6, ELF5 (Homo sapiens, UniProt Q9UKW6-2 1-255).
T6 sequence: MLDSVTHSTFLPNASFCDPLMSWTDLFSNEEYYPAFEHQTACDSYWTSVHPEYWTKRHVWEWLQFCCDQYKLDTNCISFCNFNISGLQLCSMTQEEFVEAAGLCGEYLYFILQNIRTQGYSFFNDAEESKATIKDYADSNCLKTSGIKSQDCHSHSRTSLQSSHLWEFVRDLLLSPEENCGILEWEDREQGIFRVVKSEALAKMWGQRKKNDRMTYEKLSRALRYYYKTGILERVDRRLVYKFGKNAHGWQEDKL
The essentials: as §1

A further test addresses T7, ETV3 (Homo sapiens, UniProt P41162-2 1-143).
T7 sequence: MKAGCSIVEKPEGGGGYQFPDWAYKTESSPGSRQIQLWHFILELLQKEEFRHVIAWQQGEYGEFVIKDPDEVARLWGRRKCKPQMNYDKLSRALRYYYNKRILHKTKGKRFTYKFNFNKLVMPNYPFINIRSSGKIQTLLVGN
The essentials: as §1

In another test the target is ETV6 (Homo sapiens, UniProt P41212 1-452). Put shortly: as §1
Chain of ETV6 (P41212 whole entry): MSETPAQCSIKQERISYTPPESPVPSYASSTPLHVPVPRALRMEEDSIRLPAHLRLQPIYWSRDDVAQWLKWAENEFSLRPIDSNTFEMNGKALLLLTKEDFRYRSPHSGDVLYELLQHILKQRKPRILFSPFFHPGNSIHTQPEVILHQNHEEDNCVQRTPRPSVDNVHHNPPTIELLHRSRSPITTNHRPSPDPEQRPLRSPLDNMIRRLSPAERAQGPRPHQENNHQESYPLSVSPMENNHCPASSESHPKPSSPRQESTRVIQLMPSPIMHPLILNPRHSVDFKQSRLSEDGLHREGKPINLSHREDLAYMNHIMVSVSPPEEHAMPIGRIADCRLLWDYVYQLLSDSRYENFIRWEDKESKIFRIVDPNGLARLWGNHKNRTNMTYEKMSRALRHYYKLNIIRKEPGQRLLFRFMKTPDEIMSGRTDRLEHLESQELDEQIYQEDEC

Turning to CCGAAT, the binding signal with ERF is 1.35 fold enrichment (6-mer frequency, TF over GST control); with ETV3L, 1.24 fold enrichment (6-mer frequency, TF over GST control); with ETS2 it was 1.22 fold enrichment (6-mer frequency, TF over GST control); with SPDEF it was 1.17 fold enrichment (6-mer frequency, TF over GST control); in the test with ETV7, 1.12 fold enrichment (6-mer frequency, TF over GST control); with ELF5 it was 1.1 fold enrichment (6-mer frequency, TF over GST control). Further, the binding signal is 1.12 fold enrichment (6-mer frequency, TF over GST control) with ETV3 and 1.22 fold enrichment (6-mer frequency, TF over GST control) with ETV6.

Turning to AAGTAC, the binding signal with ERF was 1.42 fold enrichment (6-mer frequency, TF over GST control); in the test with ETV3L it was 1.39 fold enrichment (6-mer frequency, TF over GST control); with ETS2 it was 1.59 fold enrichment (6-mer frequency, TF over GST control); with SPDEF, 1.92 fold enrichment (6-mer frequency, TF over GST control); with ETV7, 1.65 fold enrichment (6-mer frequency, TF over GST control); with ELF5, 1.69 fold enrichment (6-mer frequency, TF over GST control). For the same sequence, the binding signal with ETV3 was 1.62 fold enrichment (6-mer frequency, TF over GST control); with ETV6, 1.85 fold enrichment (6-mer frequency, TF over GST control).

Turning to ATCCTT, the binding signal in the test with ERF was 1.56 fold enrichment (6-mer frequency, TF over GST control); with ETV3L it was 1.58 fold enrichment (6-mer frequency, TF over GST control); in the test with ETS2, 1.47 fold enrichment (6-mer frequency, TF over GST control); in the test with SPDEF, 2.13 fold enrichment (6-mer frequency, TF over GST control); in the test with ETV7 it was 1.49 fold enrichment (6-mer frequency, TF over GST control); in the test with ELF5, 2.26 fold enrichment (6-mer frequency, TF over GST control). In addition, the binding signal with ETV3 is 1.84 fold enrichment (6-mer frequency, TF over GST control); with ETV6, 1.68 fold enrichment (6-mer frequency, TF over GST control).

As for CTTCCG, the binding signal with ERF was 6.13 fold enrichment (6-mer frequency, TF over GST control); with ETV3L, 7.08 fold enrichment (6-mer frequency, TF over GST control); with ETS2, 8.04 fold enrichment (6-mer frequency, TF over GST control); with SPDEF it was 7.63 fold enrichment (6-mer frequency, TF over GST control); with ETV7, 7.48 fold enrichment (6-mer frequency, TF over GST control); with ELF5, 11.4 fold enrichment (6-mer frequency, TF over GST control). Further, the binding signal with ETV3 was 8.47 fold enrichment (6-mer frequency, TF over GST control); with ETV6, 9.62 fold enrichment (6-mer frequency, TF over GST control).

With TCCCTC, the binding signal in the test with ERF was 1.46 fold enrichment (6-mer frequency, TF over GST control); in the test with ETV3L it was 1.41 fold enrichment (6-mer frequency, TF over GST control); in the test with ETS2, 1.49 fold enrichment (6-mer frequency, TF over GST control); in the test with SPDEF, 1.4 fold enrichment (6-mer frequency, TF over GST control); in the test with ETV7, 1.4 fold enrichment (6-mer frequency, TF over GST control); with ELF5, 1.53 fold enrichment (6-mer frequency, TF over GST control). The binding signal with ETV3 is 1.49 fold enrichment (6-mer frequency, TF over GST control); with ETV6, 1.43 fold enrichment (6-mer frequency, TF over GST control).

On to AATGCG, for which the binding signal in the test with ERF is 1.18 fold enrichment (6-mer frequency, TF over GST control); with ETV3L, 1.36 fold enrichment (6-mer frequency, TF over GST control); with ETS2, 1.3 fold enrichment (6-mer frequency, TF over GST control); in the test with SPDEF it was 1.26 fold enrichment (6-mer frequency, TF over GST control); with ETV7 it was 1.21 fold enrichment (6-mer frequency, TF over GST control); in the test with ELF5, 1.3 fold enrichment (6-mer frequency, TF over GST control). Besides, the binding signal is 1.22 fold enrichment (6-mer frequency, TF over GST control) in the test with ETV3 and 1.29 fold enrichment (6-mer frequency, TF over GST control) in the test with ETV6.

For the sequence CTTTGT, the binding signal in the test with ERF was 1.3 fold enrichment (6-mer frequency, TF over GST control); in the test with ETV3L it was 1.41 fold enrichment (6-mer frequency, TF over GST control); with ETS2, 1.24 fold enrichment (6-mer frequency, TF over GST control); in the test with SPDEF it was 1.21 fold enrichment (6-mer frequency, TF over GST control); with ETV7 it was 1.36 fold enrichment (6-mer frequency, TF over GST control); with ELF5, 1.24 fold enrichment (6-mer frequency, TF over GST control). For the same sequence, the binding signal with ETV3 was 1.32 fold enrichment (6-mer frequency, TF over GST control); with ETV6 it was 1.31 fold enrichment (6-mer frequency, TF over GST control).

As to CTCAAC, the binding signal was 1.15 fold enrichment (6-mer frequency, TF over GST control) in the test with ERF; 1.41 fold enrichment (6-mer frequency, TF over GST control) with ETV3L; 1.27 fold enrichment (6-mer frequency, TF over GST control) in the test with ETS2; 1.24 fold enrichment (6-mer frequency, TF over GST control) with SPDEF; 1.11 fold enrichment (6-mer frequency, TF over GST control) with ETV7; 1.16 fold enrichment (6-mer frequency, TF over GST control) with ELF5. In addition, the binding signal was 1.28 fold enrichment (6-mer frequency, TF over GST control) with ETV3 and 1.24 fold enrichment (6-mer frequency, TF over GST control) with ETV6.
